Out of some 5,500 compounds screened, about 2,000 (36%) were called active. Another 18% or so got no clear call; they are omitted. Cut-off read from the data, not from the text of the source: active = normalized growth mostly below about 0.91 (no sharp cut-off); inconclusive = no clear call, values can overlap the other calls; inactive = mostly above about 0.92. Some of the results follow.
Test: chemical genetic growth profiling, strain panel (AID 1159580);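 note: tested at 20 µM; growth read once vehicle control cultures reached saturation at 30 °C; 1 = growth at the plate median or of vehicle wells; lower values mean less growth of the strain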
Settings: S. cerevisiae deletion strains, growth OD

Measured: normalized growth

O=C(O)CSCC(=O)NC1CCN(Cc2ccccc2)CC1
inactive: locus YAL013W, strain DEP1, active compounds read low 1.01 | locus YBR229C, strain ROT2, active compounds read low 1.01 | locus YDL101C, strain DUN1, active compounds read low 0.997 | locus YDR150W, strain NUM1, active compounds read low 1.01 | locus YEL061C, strain CIN8, active compounds read low 1.02 | locus YGR078C, strain PAC10, active compounds read low 1 | locus YHR030C, strain SLT2, active compounds read low 1.08 | locus YHR087W, strain rtc3, active compounds read low 0.994 | locus YJR043C, strain POL32, active compounds read low 1 | locus YJR075W, strain HOC1, active compounds read low 1.01 | locus YLR039C, strain RIC1, active compounds read low 1.02 | locus YLR058C, strain SHM2 (second series), active compounds read low 0.998 | locus YLR085C, strain ARP6, active compounds read low 0.993 | locus YLR262C, strain YPT6, active compounds read low 1.05 | locus YML094W, strain GIM5, active compounds read low 1.02 | locus YMR219W, strain ESC1, active compounds read low 1.01 | locus YMR263W, strain SAP30, active compounds read low 0.998 | locus YNL153C, strain GIM3, active compounds read low 1.01 | locus YNL298W, strain CLA4 (second series), active compounds read low 1.03 | locus YNL322C, strain KRE1, active compounds read low 1.02 | locus YNR030W, strain Alg12, active compounds read low 1.02 | locus YPL055C, strain LGE1, active compounds read low 1.02 | locus YPL241C, strain CIN2, active compounds read low 1.04 | locus YPR135W, strain CTF4, active compounds read low 1

— PubChem BioAssay AID1159580 (chemical genetic matrix, 2015)
